The text below walks through data of PubChem BioAssay (NCATS).

SMILES strings stand for the structures. Results filed as inconclusive are left out. Values without a mark were called inactive. Calls follow the shape of the dose curve; as a rule, active = well fitted curve in either direction with a large enough effect (not every such curve was filed as active); inconclusive = small, poorly fitted or top-dose-only effect, or another doubt; inactive = flat fitted curve, though single readings scatter.
% is scaled to controls: 0 for no effect and ±100 for the full control effect.

The nature of the assay: AP1 Signaling Pathway (AID 357).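 Also: ME-180 reporter cells stimulated with EGF at its EC50 level.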 Conditions: ME-180 (cervical carcinoma) AP-1-bla reporter, EGF-induced, beta-lactamase ratio, 5 h; at 7.69 µM (top of the series) unless noted. An excerpt:
NCGC Assay Overview: Activator protein-1 (AP-1), a transcription factor, plays an important role in tumor genesis by regulating genes involved in cell proliferation, differentiation, apoptosis, and angiogenesis. AP-1 activity is induced by a complex network of signaling pathways that involves extracellular signals, such as growth factors. The AP-1 protein complex formed from c-Fos and c-Jun binding to the AP-1 response element results in transcriptional activation of genes containing such elements within their promoter. Low molecular weight molecules have been discovered and developed to modulate various components of these signaling pathways, for example, MAP kinase inhibitors. However, many points of pathway modulation remain untested due to the lack of chemical probes making this signaling locus of general interest. Using a beta-lactamase reporter-gene under control of the AP-1 response element, a cell-based assay [CellSensor(TM) AP-1-bla ME-180 developed by Invitrogen Corp.] was used to measure EGF-induced signaling. Library compounds were measured for their ability to modulate positively or negatively the action of EC50 EGF on reporter gene activity. Compounds were screened in a titration series in 1536-well format. Positive and negative modulators were identified based on the AC50 values derived from the screening data.
NCGC Assay Protocol Summary: 2500 cells/5uL in Opti-MEM medium containing 0.5% dialyzed FBS, 0.1 mM NEAA, 1 mM sodium pyruvate and 10 mM HEPES was dispensed into 1536-well plates and cells were cultured at 37 degrees Celsius overnight. […] After centrifugation at 1000 rpm for 2 seconds the plates were incubated at 37 degrees Celsius for 5 hours. 1 uL of CCF4-dye mixture was added to each well. After incubated at room temperature for 2.5 hours the plates were measured on an EnVision plate reader at Excitation 405nm, Emission1=460nm and Emission 2=530nm. The %Activity was determined from the ratio of 460nm/530nm.
Regarding `COc1ccccc1CN1CCCC2(CCNCC2)C1`, the activity change, negative = inhibition was -7.6%.
Turning to `CN(C)Cc1ccccc1-c1cncnc1Nc1ccncc1`, the activity change, negative = inhibition was -25.5%.
As for `O=C(c1cnccn1)N1CCC[C@@]2(CCN(Cc3cc(C(F)(F)F)cc(C(F)(F)F)c3)C2)C1`, the activity change, negative = inhibition is -16.9%.
The value for `O=C(Nc1ccccc1)N1CCC2(CC1)CCN(C(=O)c1ccncc1)CC2` was -8.86%; that for `COc1ccc2[nH]cc(CCNc3ncncc3-c3ccc(N(C)C)cc3)c2c1` was -27.6%; that for `O=C(c1ccco1)N1CCC[C@@]2(CCN(c3ccncc3)C2)C1` was 0.424%.
The value for `O=C(c1cnccn1)N1CCC[C@@]2(CCN(Cc3nccs3)C2)C1` was -10.4%; that for `Cc1cccc(CNc2ncnc3ccc(-c4ccccc4CN(C)C)cc23)c1` was -7.85%; that for `CN(C)c1ncc2nc(-c3cc(F)cc(F)c3)c(=O)n(C[C@H]3CCCO3)c2n1` was 19.6%.
The value for `c1ccc(Nc2cc(-c3ccoc3)ncn2)cc1` was -8.62%.
Take `CN(C)c1ccnc(-c2cccc(NS(C)(=O)=O)c2)n1`: the activity change, negative = inhibition is -6.35%.
With `O=C(c1cnccn1)N1CCC[C@@]2(CCN(C(c3ccccc3)c3ccccc3)C2)C1`, the activity change, negative = inhibition was 0.193%.
The value for `Cn1cccc1C(=O)N1CCC[C@@]2(CCN(Cc3cc(C(F)(F)F)cc(C(F)(F)F)c3)C2)C1` was 8.92%.
Under `CCNc1ncc2nc(C)c(=O)n(C)c2n1` stands -6.84%.
Under `O=C(Nc1cccc(F)c1)N1CCCC2(CCN(S(=O)(=O)c3ccccc3)CC2)C1` stands -9.39%; under `COCCNc1ccnc(-c2ccccc2CN(C)C)n1`, 3.13%; under `Fc1ccc(Nc2ccnc(-c3ccccc3C(F)(F)F)n2)cc1`, -7.91%.
Regarding `COCC(=O)N1CCC2(CC1)CCN(C(=O)Nc1cccc(F)c1)CC2`, the activity change, negative = inhibition is 5.9%.
The value for `Cc1noc(C)c1-c1cncnc1NCCN1CCOCC1` was 4.2%; that for `O=C(c1ccncc1)N1CCC2(CC1)CCN(c1cccc(-c3ccccc3)c1)CC2` was -1.52%.
On to `CC(=O)N1CCC2(CCN(Cc3cc(C(F)(F)F)cc(C(F)(F)F)c3)CC2)CC1`, for which the activity change, negative = inhibition is -20.5%.
Under `O=C(c1ccco1)N1CCC[C@@]2(CCN(Cc3nccs3)C2)C1` stands 1.19%.
The value for `COc1ccc(-n2c(=O)c(-c3cccs3)nc3cnc(N4CCOCC4)nc32)cc1` was 0.656%; that for `COCCn1c(=O)c(C)nc2cnc(Oc3ccc(OC)cc3)nc21` was -18.9%.
Take `COCCNc1ncnc2ccc(-c3ccccc3C)cc12`: the activity change, negative = inhibition was -10.5%.
The value for `COC(=O)N1CCC2(CCCN(c3ccc(-c4ccccc4)cc3)C2)CC1` was -0.311%; that for `O=C(Oc1ccccc1)N1CCC2(CC1)CN(c1ccccc1)C2` was 3.75%; that for `Cc1noc(C)c1C(=O)N1CCC2(CCN(Cc3cc(C(F)(F)F)cc(C(F)(F)F)c3)CC2)CC1` was -3.69%.
The value for `Cn1cccc1C(=O)N1CCC2(CC1)CCN(c1ccccc1)CC2` was -11.3%.
For `COc1ccccc1CN1CC[C@@]2(CCCN(C(=O)c3cccc(F)c3)C2)C1`, the activity change, negative = inhibition was -14.6%.
On to `COc1ccc(-n2c(=O)cnc3cnc(N4CCOCC4)nc32)cc1`, for which the activity change, negative = inhibition is 4.95%.
The value for `CN1CCN(c2nc(-c3ccccc3C(F)(F)F)nc3ccccc23)CC1` was -3.47%; that for `O=C(Nc1cccc(F)c1)N1CCCC2(CCN(C(=O)c3ccncc3)CC2)C1` was -4.33%; that for `O=c1c(-c2cccs2)nc2cnc(N3CCOCC3)nc2n1Cc1ccc(F)cc1` was 27.4%.
Under `COc1ccc(CNc2cc(-c3ccoc3)ncn2)c(OC)c1` stands -15.9%; under `CN(C)Cc1ccccc1-c1nccc(N(C)C)n1`, 23.3%; under `COc1ccccc1-c1ccc2ncnc(N3CCN(C)CC3)c2c1`, 2.3%.
The value for `COCCNc1ccnc(-c2cccc(NS(C)(=O)=O)c2)n1` was -8.74%; that for `Cc1noc(C)c1-c1cc(NCc2cccs2)ncn1` was 17%; that for `O=c1c(-c2cccs2)nc2cnc(N3CCOCC3)nc2n1Cc1cccs1` was 15.1%.
